# Experimental data as given in PubChem BioAssay (NCATS).
# Records with an inconclusive call do not appear. Calls of active or inactive are those of the source. Calls follow the shape of the dose curve; as a rule, active = well fitted activation curve with a large enough effect; inconclusive = small, poorly fitted or top-dose-only effect; inactive = no such curve, though single readings can be large or run the other way.
# Experiment: qHTS for Activators of Parkin Expression: LOPAC Validation Assay (FLuc Reporter) (AID 720573)
# Settings: Cell line, PRKN promoter firefly luciferase reporter, vehicle wells = 0, positive control = 100%; series mostly up to 46.1 µM
# Description: Parkin is an E3 ubiquitin ligase localized in the cytosol of cells expressed in many tissues, including brain, skeletal muscle, heart and liver tissues. One hour after stress induction by mitochondrial uncouplers (which mimic mitochondria damage by decreasing the mitochondrial inner membrane electrochemical gradient that is used to produce ATP), Parkin translocates from the cytosol to mitochondria in many cultured cell types, including neurons and HeLa cells. Administration of other mitochondrial poisons, such as Paraquat and azide in cells lacking mitochondrial DNA (mtDNA), induces Parkin translocation to mitochondria. […] It was proposed that Parkin (together with Pink1) mediates a mitochondrial quality control pathway to maintain organelle population fidelity by removing damaged mitochondria. Understanding the normal physiologic role of Parkin (and Pink1) may uncover novel treatment strategies for sporadic Parkinson's disease patients with mutation in these genes.
# A cell based qHTS in 1536 well format was developed assess modulation of Parkin expression using a neuronal cell line that stably expresses a stably expresses a luminescent coincidence reporter (FLuc and NLuc reporters) behind the Parkin promoter. The LOPAC library is used to validate the assay for quantitative high-throughput screening. The data herein reports the signal from the FLuc reporter. An increase in this signal = activation of Parkin expression. For this assay , a positive control normalized signal increase corresponding to a high quality qHTS curve class in both luminescent channels is the desired outcome for this assay.
# NIH Chemical Genomics Center [NCGC]
# NIH Molecular Libraries Probe Centers Network [MLPCN]
# Assay Submitter (PI): Richard Youle, National Institute of Neurological Disorders and Strokes (NINDS), NIH
# [1] Narendra, D., et al., Parkin is recruited selectively to impaired mitochondria and promotes their autophagy. J Cell Biol, 2008. 183(5): p. 795-803.
# [2] Suen, D.F., et al., Parkin overexpression selects against a deleterious mtDNA mutation in heteroplasmic cybrid cells. Proc Natl Acad Sci U S A, 2010. […] 11835-40.
# [3] Cheng K, Inglese J. A coincedence reporter-gene system for high-throughput screening. Nat Methods. 2012: 9(10);937
# Five microliters (1,500 cells/well) of the Parkin coincidence reporter cells were seeded to 1536 well assay plates (Greiner Catalog # 789173-F) and incubated at 37 C, 5% CO2 for 24 hours. Compounds (23 nL) were pinned using the Kalypsys robotic system equipped with 1536 pin head adaptor in 7-point dose response. The assay plates were incubated for additional 24 hr at 37 C, 5% CO2 followed by a volume reduction in each well to 2 uL using an automated plate washer/aspirator. Following the volume reduction,2 uL of FLuc detection reagent and plates were incubated for 10 minutes at room temperature. The FLuc luminescence signal was obtained using the PerkinElmer ViewLux plate imager and then 2 uL of NanoLuc detection reagent was added to the plates. After another 10 minute incubation, NanoLuc signal was obtained using the PerkinElmer ViewLux plate imager as before. Data from each channel was normalized to DMSO (neutral control) and the positive control compounds (100%).
row,SMILES,outcome
1,CC(C)NCC(O)c1ccc(NS(C)(=O)=O)cc1 (configuration not stated),inactive
2,N[C@@H](Cc1ccc(O)c(O)c1)C(=O)O,inactive
3,CCN(CC)CC#CCOC(=O)C(O)(c1ccccc1)C1CCCCC1 (configuration not stated),inactive
4,NC(=O)c1ccc2[nH]ccc2c1,inactive
5,CC1=C(C(=O)O)N2C(=O)[C@@H](NC(=O)C(N)c3ccccc3)[C@H]2SC1 (some centres not stated),inactive
6,Cc1ccc(S(=O)(=O)N[C@@H](Cc2ccccc2)C(=O)CCl)cc1,inactive
7,NC(=O)c1cccc(N)c1,inactive
8,CC(=O)[C@H]1CC[C@H]2[C@@H]3CCC4=CC(=O)CC[C@]4(C)[C@H]3CC[C@]12C,inactive
9,CCCCS(=N)(=O)CCC(N)C(=O)O (configuration not stated),inactive
10,CC1CC2C3CCC4=CC(=O)C=C[C@]4(C)[C@@]3(F)[C@@H](O)C[C@]2(C)[C@@]1(O)C(=O)CO (some centres not stated),inactive
11,CCN1CCCC1CNC(=O)c1cc(S(N)(=O)=O)ccc1OC (configuration not stated),inactive
12,O=C(O)C1CCCN(CCC=C(c2ccccc2)c2ccccc2)C1 (configuration not stated),inactive
13,COc1cc2nc(N3CCCN(C)CC3)nc(NC3CCN(Cc4ccccc4)CC3)c2cc1OC,inactive
14,CCN(CC)CCn1c(=O)c(Cc2ccc(OC)cc2)nc2ccccc21,inactive
15,Nc1nc(N)c2nc(CNc3ccc(C(=O)NC(CCC(=O)O)C(=O)O)cc3)cnc2n1 (configuration not stated),inactive
16,COc1cc2ncnc(Nc3cccc(Cl)c3)c2cc1OC,inactive
17,OCc1ccc(-c2nn(Cc3ccccc3)c3ccccc23)o1,inactive
